These results are taken from ChEMBL document CHEMBL4513216, “Probing the Open Global Health Chemical Diversity Library for Multistage-Active Starting Points for Next-Generation Antimalarials” (ACS Infect Dis, 2020).

Among all 69,000 compounds or so, about 8,600 (12%) showed an effect of 50% or more. This excerpt belongs to a sample that is enriched for strong results.

The assay has as its system Plasmodium berghei. The experiment in a line: Screen against P. berghei liver stage (PbLuc), transformed with Luciferase, at 10uM. The assay is classed as functional, HepG2. The note with it: tested at 10 uM.
As for `O=C(C1CCCC1)N1CCC(c2ncc3c(n2)CCNC3)C1` (stereo not given), the INHIBITION stood at -32.2%.
Regarding `CCCS(=O)(=O)N1CCC2(CC1)CN(c1ccccn1)CCO2`, the INHIBITION is on record as 0%.
For `Clc1ccc(CN2CCc3c(ncn3C3CC3)C2)c2ncccc12`, the INHIBITION was 66.3%.
For `Cc1n[nH]c(C)c1CCC(=O)N1CCC(O)(CN2CCOCC2)C1` (stereo not given), the INHIBITION turned out to be 53.65%.
Take `Cc1nn(Cn2ccc(C(=O)N3CCCC3)n2)c(C)c1Cl`: the INHIBITION is listed as 7.92%.
Regarding `COCCNC(=O)c1ccc(NCc2c(C)noc2C)cc1Cl`, the INHIBITION is listed as 2.03%.
The figure for `O=C(c1cc(F)ccc1O)N1CCN(C2CCSC2)CC1` (stereo not given) is -75.7%; for `Cc1cccc(NC(=O)c2cncc(C3CCNCC3)n2)n1` it is 15.5%.
Consider `Cc1nnc(SCCC(=O)N(C)Cc2c(F)cccc2Cl)[nH]1`, for which the INHIBITION is on record as -1.25%.
Take `CO[C@H]1CCN(S(=O)(=O)c2cn(C)cn2)[C@H]1Cc1cnn(C)c1`: the INHIBITION was 10.8%.
For the compound `c1cc(CN2CCCn3nnc(COCC4CC4)c3C2)ccn1`, the INHIBITION was found to be 42.1%.
On to `Cc1nc(-c2cnn(C)c2)nc2c1CN(C(=O)c1ccc[nH]1)CC2`, for which the INHIBITION is on record as 57.1%.
`CCC(CC)NC(=O)c1cccnc1-n1cccn1`: the INHIBITION is 55.9%.
`Cc1nc2cc(O)nn2c(C)c1CCC(=O)NCCc1nccn1C`: the INHIBITION is recorded as 30.6%.
In the case of `COc1ccc(Oc2ncccc2F)cc1CN1CCCC1`, the INHIBITION turned out to be 74.8%.
Take `CC(C)(CN1CCCC1)CN1CCC(Cn2cc(C3CC3)nn2)CC1`: the INHIBITION was found to be 41.2%.
As for `c1cnc(N2CCc3onc(CN4CCOCC4)c3C2)cn1`, the INHIBITION was determined as 12.6%.
With `CCNC(=O)CN(CC)C(=O)c1cccc(Nc2cnn(C)c2)c1`, the INHIBITION came out at 70.3%.
For `O=C(CC1CC2(CCNCC2)c2ccccc21)NCC1CC1` (stereo not given), the INHIBITION stood at 57.5%.
The value for `Cc1ccc(CN2Cc3ccccc3OC3(CCC(CO)CC3)C2)o1` (stereo not given) was 44.1%.
As for `CCOC(=O)c1sc(NC(=O)COC)c(C#N)c1C`, the INHIBITION is given as -30.8%.
In the case of `CCNC(=O)[C@@H]1C[C@H](NC(=O)c2cncnc2C)CN1Cc1ccsc1`, the INHIBITION is recorded as 22.6%.
For the compound `COC(=O)N1CCC(Nc2ccc(Cl)c(C#N)n2)CC1`, the INHIBITION was 8.12%.
Consider `Cc1nc(C2CCCN2Cc2nc(C3CC3)no2)no1` (stereo not given), for which the INHIBITION is recorded as 26.9%.
The value for `CC(C)Oc1ccc(CN2CCN3CCN(C)CC3C2)cc1CO` (stereo not given) was -6.97%; that for `O=C(CC1CC1)N1CCc2ncc(CN3CCOCC3)n2CC1` was 42.7%.
For the compound `O=C(c1ccc2[nH]nnc2c1)N1CC[C@H](O)[C@]2(CCCO2)C1`, the INHIBITION was 1.62%.
As for `Cc1ccccc1N1CCCN(CC2(O)CCCNC2)CC1` (stereo not given), the INHIBITION was determined as 39.9%.
Turning to `CCCN1CCc2nc(N3CCOCC3)nc(NC(C)C)c2C1`, the INHIBITION came to 69.3%.
On to `Cc1noc(C)c1CN1C[C@H]2CNC[C@H]2C1`, for which the INHIBITION came out at -19.2%.
The value for `O=C(NCCC1CN(Cc2c[nH]cn2)CCO1)Nc1ccccc1` (stereo not given) was 1.79%; that for `Cn1c(CN2CCCC(Cn3cncn3)C2)nc2ccccc21` (stereo not given) was 33.1%; that for `CCCc1noc(C2CCCCN2C(=O)CCc2cnn(C)c2)n1` (stereo not given) was 1.56%.
Take `CN1CCCC[C@@H]2[C@H]1[C@@H](c1ccccc1)CCN2C(=O)c1ccccc1`: the INHIBITION amounted to 59.7%.
Consider `CCCc1noc(CNC2CCCN(Cc3noc(C4CC4)n3)C2)n1` (stereo not given), for which the INHIBITION turned out to be -37.7%.
`O=C1CCC(=O)c2oc3ccc(Cl)cc3c2N1`: the INHIBITION is 34.2%.
Regarding `O=S(=O)(NCC1COCc2c(-c3ccncc3)nnn2C1)C1CC1` (stereo not given), the INHIBITION was found to be 18.3%.
For `Cc1cc(N(C)C)nc(C2(C)CCNCC2)n1`, the INHIBITION was -5.8%.
For the compound `CC(C)Nc1ncnc2c1CCN(C(=O)CC1CCCC1)CC2`, the INHIBITION amounted to 18.3%.
In the case of `CN1[C@@H]2CC[C@H]1CN(c1nc(-c3ccncc3)nc3c1cnn3C)CC2`, the INHIBITION is recorded as 71.3%.
The value for `Cc1nc2n(n1)CC(NCc1nc(-c3ccccn3)no1)CC2` (stereo not given) was 0%; that for `COc1cc(N2CCC3(CC2)OCC(=O)NC3C)ncn1` (stereo not given) was 10.6%.
As to `CCN(CC)CC1CN(CCc2ccccc2)Cc2nccn2C1` (stereo not given), the INHIBITION is given as 0.139%.
As to `COCc1ncc(CN2CCC3(CCC(=O)N(CC(C)O)C3)CC2)cn1` (stereo not given), the INHIBITION worked out at 55.2%.
For `CC(C)[C@H]1COC(=O)N1CC(=O)N1CCCN(C(=O)c2ccoc2)CC1`, the INHIBITION amounted to 52.1%.
`OC1(c2cn(C3CCN(C4CCSC4)CC3)nn2)CCCC1` (stereo not given): the INHIBITION is given as -23%.
For the compound `CC(=O)N1[C@H](Cn2cncn2)C[C@@H]2CN(CC3CC3)CC[C@@H]21`, the INHIBITION was determined as -1.83%.
`CN(C)C(=O)[C@@H]1CCO[C@@H]2CCN(Cc3ccccc3)C[C@@H]21`: the INHIBITION was found to be -11.5%.
Consider `O=C(c1cccc(F)c1F)N1CCn2c(nnc2C(F)(F)F)C1`, for which the INHIBITION was determined as 34.6%.
For the compound `CS(=O)(=O)N1CCCn2nc(CNc3ncccn3)cc2C1`, the INHIBITION was found to be 34.9%.
The value for `CN1CCO[C@@H]2CN(S(=O)(=O)c3ccc(F)cc3)CC[C@@H]2C1` was 16.9%.
`CN(C)[C@@H]1CN(Cc2ccoc2)C[C@@H]2CCCO[C@@H]21`: the INHIBITION was 25.6%.
The value for `COCC(=O)NCc1cc2n(n1)CCCN(Cc1ccccc1SC)C2` was -46.2%.
`O=S1(=O)NC[C@H]2CCN(Cc3ccccc3)CC[C@H]21`: the INHIBITION is listed as 12.7%.
In the case of `CC(C)n1c(=O)c2ccccc2n(CCCN(C)C)c1=O`, the INHIBITION turned out to be 28.7%.
With `Cc1cc(NC(C)c2nnn[nH]2)n2nc(C)c(C)c2n1` (stereo not given), the INHIBITION is 5.91%.
On to `O=C(C1=CCCC1)N1CCO[C@H]2[C@@H](Oc3ccccn3)CC[C@@H]21`, for which the INHIBITION is 30.1%.
Regarding `O=C(O)CCC(=O)N1CCN(CC2CC2)c2ncccc2C1`, the INHIBITION is recorded as 82%.
The figure for `Cn1nc(C(=O)NC2CC(C)(C)NC(C)(C)C2)cc1NC(=O)C1CC1` is 21.8%; for `O=C(NCC1CCN(Cc2cc3ccccc3[nH]2)C1)c1ccsc1` (stereo not given) it is 40.8%.
Regarding `CN1CCN([C@@H]2CCN(Cc3ccc4cc(F)ccc4n3)C[C@H]2O)CC1`, the INHIBITION is reported as -13.5%.
With `Cc1ncc2c(n1)CN(CC(=O)Nc1nnc(C)s1)CC2`, the INHIBITION came out at 34.7%.
On to `COCCN(Cc1ccoc1)C(=O)CSc1ccc(F)cc1`, for which the INHIBITION worked out at 56.5%.
On to `Cc1cccnc1CN1CC[C@@](C)(O)[C@H](Oc2ccccc2)C1`, for which the INHIBITION is given as 24.4%.
As for `Cc1nnc(N2C[C@H](OCc3ccncc3)[C@H]3OCCC[C@H]32)s1`, the INHIBITION stood at 19.5%.
The figure for `Nc1ncnc2nc(C3CCN(C(=O)Cc4ccc(F)cc4)C3)ccc12` (stereo not given) is -19.9%; for `CCc1nc(C2CCCN2Cc2cc(=O)n(C)c(=O)n2C)no1` (stereo not given) it is -27.9%; for `CN1CCN(c2ccc(NCc3ccsc3)cn2)CC1` it is 69.3%.
Turning to `COc1ccc(CN2CCCC2)cc1Oc1ccc(NC(C)=O)cc1`, the INHIBITION turned out to be -5.47%.
On to `c1cncc(COCc2cncc3c2CCN(Cc2ccoc2)C3)c1`, for which the INHIBITION stood at 54.8%.
As to `N#Cc1ccc(C(=O)N2CCCSCC2CN2CCCC2)cc1` (stereo not given), the INHIBITION came out at 40.8%.
Consider `Cc1nnc2ccc(OCCNS(C)(=O)=O)nn12`, for which the INHIBITION was 5.91%.
Turning to `c1cncc(OCc2nc(C3CC3)nn2-c2ccc3c(c2)OCCO3)c1`, the INHIBITION was 25.4%.
With `CC(=O)N1CCOC(Cc2cccc(C(F)(F)F)c2)C1` (stereo not given), the INHIBITION is given as 7.1%.
With `Cc1nnc2n1CCN(C(=O)c1ccn(-c3cccc(F)c3)n1)C2`, the INHIBITION is recorded as -1.15%.
With `Cc1noc([C@@H]2CCO[C@@H]3CCN(Cc4ccc(C)s4)C[C@@H]32)n1`, the INHIBITION came to 53.2%.
In the case of `Cc1ncc(C(=O)N2CCCN(Cc3ccccc3F)CC2)c(O)n1`, the INHIBITION was determined as 34.9%.
In the case of `Cc1noc([C@H]2C[C@@H]3CCN(CC4CC4)C[C@H]3O2)n1`, the INHIBITION was -5.29%.
As for `Cc1cc(C)n(Cc2cccc(C(=O)N(CCC#N)CCC#N)c2)n1`, the INHIBITION was found to be 56%.
The figure for `Cc1ccc(CN2CC[C@@H](N3CCOCC3)[C@@H]2Cc2cccnc2)o1` is 12.1%.
In the case of `COCCC(Cc1cccc(Br)c1)C(=O)NCC(N)=O` (stereo not given), the INHIBITION is recorded as 12.3%.
Take `N#Cc1cccc(OC23CCCN(CC2)C3)c1` (stereo not given): the INHIBITION worked out at 21.2%.
Regarding `Cc1cccc(OCCNC(=O)Cn2ccc(C)cc2=O)c1`, the INHIBITION is listed as 28.7%.
As to `CC(c1ccco1)N(C(=O)c1cccc(C#N)c1)C1CC1` (stereo not given), the INHIBITION is -11%.
With `Cn1nc(C2CC2)cc1C(=O)N1CCC(c2nnsc2S(C)(=O)=O)CC1`, the INHIBITION is on record as 18.14%.
`c1cnc(-c2nc(CN3CCCC(N4CCCC4)C3)cs2)nc1` (stereo not given): the INHIBITION was -16.817%.
With `CC(C(=O)O)n1nc(C(F)(F)F)c(Cl)c1C1CC1` (stereo not given), the INHIBITION is on record as 7.3%.
The figure for `c1cncc(N2CCCn3nnc(COCC4CC4)c3C2)c1` is 20.6%; for `COc1nn(C)c2c1CCCN(S(=O)(=O)c1cccc(C)c1)C2` it is 80.2%.
Regarding `Cc1ccc(-c2cc(C3=NC(=CN4CCN(C)CC4)NO3)[nH]n2)s1`, the INHIBITION is recorded as 39.6%.
As for `Cc1nc(N2CCCC2)nc2c1CN(C(=O)NC(C)C)CC2`, the INHIBITION is listed as -9.74%.
In the case of `Cc1nc(N)sc1C(=O)N1CCC(C(O)Cc2ccccc2)CC1` (stereo not given), the INHIBITION was 46.7%.
Turning to `Cc1cccn2cc(CN3CCCC(c4noc(C5CC5)n4)C3)nc12` (stereo not given), the INHIBITION turned out to be -48.6%.
Regarding `CCc1nc(C2CCCN(C(=O)c3ccccc3O)C2)no1` (stereo not given), the INHIBITION was 37.9%.
Turning to `Cn1ccnc(Sc2ccccc2)c1=O`, the INHIBITION was found to be -4.13%.
In the case of `CN1CCCC1c1cncc(C(=O)NCc2ccccc2)n1` (stereo not given), the INHIBITION amounted to 40.6%.
With `Cc1ccccc1NS(=O)(=O)c1ccc(C(=O)O)cc1F`, the INHIBITION was 10.5%.
On to `CCO[C@H]1CO[C@@]2(CCCN(S(=O)(=O)c3cccnc3)C2)C1`, for which the INHIBITION turned out to be 34.6%.
The value for `c1nc2n(c1CN1CCOCC1)CCN(C1CCOC1)CC2` (stereo not given) was -52.3%; that for `Cc1nnsc1C(=O)N1CCN(C(=O)C2CCC2)[C@@H]2CS(=O)(=O)C[C@@H]21` was 47.2%; that for `O=c1cc(N2CCCC2)cnn1CC(F)F` was 73.2%.
Consider `CC(C)CC(O)C1CCN(C(=O)c2coc(CN3CCOCC3)c2)CC1` (stereo not given), for which the INHIBITION is reported as 16.7%.
Take `COc1ccc(F)c(CN2CCCC3(CCN(S(C)(=O)=O)C3)C2)c1` (stereo not given): the INHIBITION is 47%.
`Cn1cc(S(=O)(=O)NCc2ccsc2)cn1`: the INHIBITION is recorded as -17.8%.
Regarding `CC(=O)N[C@@H]1CN(Cc2ccccc2C#N)C[C@H]1c1ccc(C)cc1`, the INHIBITION is 41.3%.
